# IL1B secr inh = qHTS for Inhibitors of Inflammasome Signaling: IL-1-beta AlphaLISA Primary Screen. THP-1 LPS/ATP IL-1B secretion, AlphaLISA, 16 h; stronger effect = lower value. activity change, % at 57.5 µM. 360,000 compounds, 4.7% hits. AID 743279, 2014; in the data active = activity change below about -50%; inconclusive = mostly about -30% to -49%
#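 THP-1 cells pretreated 1 hr with compounds (up to 57.5 uM final), then stimulated with LPS (250 ng/mL final) plus ATP (1.25 mM final); secreted IL-1B measured by AlphaLISA after 16 hr, decreased signal indicating inhibition.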
# ASM inhibitor = Inhibitors of Secretory Acid Sphingomyelinase (S-ASM): qHTS; placental ASM, HMU-PC fluorogenic substrate, 60 min; Potency, µM (top dose mostly 57.5 µM), actives largely listed as inhibitors; 340,000 compounds, 0.006% hits
# Target sequence (P17405 47-631 limits assumed): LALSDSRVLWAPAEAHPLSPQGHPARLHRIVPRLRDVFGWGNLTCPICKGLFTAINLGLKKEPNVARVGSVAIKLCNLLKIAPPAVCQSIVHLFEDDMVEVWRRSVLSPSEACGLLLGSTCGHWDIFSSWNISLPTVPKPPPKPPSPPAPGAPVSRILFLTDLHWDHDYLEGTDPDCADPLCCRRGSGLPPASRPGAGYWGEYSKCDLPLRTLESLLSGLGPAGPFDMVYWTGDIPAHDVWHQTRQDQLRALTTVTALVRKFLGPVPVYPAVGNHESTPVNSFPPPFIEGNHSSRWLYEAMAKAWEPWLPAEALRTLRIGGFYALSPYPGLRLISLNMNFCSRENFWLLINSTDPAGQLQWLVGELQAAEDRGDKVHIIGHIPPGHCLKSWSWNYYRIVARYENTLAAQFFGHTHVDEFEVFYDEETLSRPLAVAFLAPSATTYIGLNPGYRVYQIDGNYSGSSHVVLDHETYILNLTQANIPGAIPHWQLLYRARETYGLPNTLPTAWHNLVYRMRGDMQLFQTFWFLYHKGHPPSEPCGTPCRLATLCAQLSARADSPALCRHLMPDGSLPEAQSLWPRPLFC
#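 Fluorogenic HMU-PC substrate (9 uM final) is turned over by placental ASM in 60 min at 37 C after a 10 min compound preincubation. Reaction ended by alkaline stop (pH 10), with fluorescence read at 386/447 nm.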
# DT40 TDP1 no CPT = qHTS for Inhibitors of human tyrosyl-DNA phosphodiesterase 1 (TDP1): qHTS in cells in absence of CPT | 420,000 compounds, 15% hits | Potency, µM (titrated, usually from 46.2 µM), hits mostly inhibitors | AID 686978, 2013 | DT40 Tdp1-/- hTDP1 cells, no CPT, ATP luminescence, 48 h; also: nearly all actives have a fitted effect of over 55% in size
#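 Compound effects on proliferation are scored in DT40 Tdp1-/-;hTDP1 cells in the absence of CPT. ATP levels (CellTiter-Glo luminescence) are recorded after a ≥48 hr, 37 °C incubation.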
# TDP1 cell CPT = qHTS for Inhibitors of human tyrosyl-DNA phosphodiesterase 1 (TDP1): qHTS in cells in presence of CPT; Potency, µM (doses to about 46.2 µM), usual class: inhibitors; chicken DT40 Tdp1-/-;hTDP1 cells + 20 nM CPT, ATP luminescence, 48 h; 420,000 compounds, 12% hits; also: nearly all actives have a fitted effect of over 55% in size
#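 Chicken DT40 Tdp1-/- cells stably complemented with human TDP1 were seeded at 400 cells/well in medium containing 20 nM camptothecin, exposed to pin-transferred compounds, and grown at 37 °C for at least 48 hr. Viability was read as ATP luminescence.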
# TGFb SMAD3 inh = qHTS for Inhibitors of TGF-b; HepG2 CAGA-GFP TGF-b/SMAD3 reporter, GFP fluorescence, 18 h; TGF-beta stimulated, 500 pg/mL final; Potency, µM (series often up to 46.1 µM), most hits filed as inhibitors; 410,000 compounds, 1.2% hits; also: nearly all actives have a fitted effect of over 65% in size
#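 Inhibition was scored as loss of TGF-beta-induced (500 pg/mL final, 18 hours, 37 degrees C) GFP in HEPG2 cells carrying a CAGA-GFP reporter, in DMEM with 1% FBS. Well GFP was summed per cell; Activity was normalised to unstimulated and stimulated DMSO wells, then concentration-response fitting.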
# HepG2 tox = qHTS for Inhibitors of TGF-b: Cytotox Counterscreen | 410,000 compounds, 0.76% hits | Potency, µM (doses to about 46.1 µM), usual class: cytotoxic | AID 588856, 2011 | HepG2 CAGA-GFP viability, ATP luminescence, 18 h
#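 CellTiter-Glo luminescence gave cytotoxicity after 18 hours at 37 degrees C. The cells were HepG2 CAGA-GFP in 1% FBS DMEM, stimulated with 500 pg/mL TGF-beta after compound addition. %Activity was normalised to no-cell wells (complete cell-killing) and DMSO (no toxicity), and curves were fitted and classified.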
# A number is an active result; . = inactive; ? = inconclusive; / = no result shown; [ ] = another dose, or the depositor's remark. This is a sample that favours compounds with a hit; in the whole collection about 19% have one here. Unless noted, calls follow the shape of the dose curve; as a rule, active = well fitted curve in the direction sought with a large enough effect; inconclusive = small, poorly fitted or top-dose-only effect, or another doubt; inactive = no such curve, though single readings can be large; an effect the other way counts as inactive or inconclusive.
SMILES,IL1B secr inh,ASM inhibitor,DT40 TDP1 no CPT,TDP1 cell CPT,TGFb SMAD3 inh,HepG2 tox
CC1CC(C)CN(C(=O)COC(=O)/C=C/c2cccc([N+](=O)[O-])c2)C1 (stereo unspecified),.,.,.,.,.,.
Cc1cc(C)n(-c2nc(C)c(C)c(=O)n2CC(=O)Nc2ccc(Cl)c(Cl)c2)n1,/,/,7.3µM,15µM,.,.
CCCCCCCCCCCCCCCC[n+]1ccc(/C=C/c2c(C)[nH]c3ccccc23)cc1,/,/,0.398µM,1µM,?,.
Cc1cc(NC(=O)COc2ccccc2C)ccc1NC(=O)c1ccco1,.,.,16µM,23µM,.,.
O=C(C1CCCCN1S(=O)(=O)c1ccccc1)N1CCCCC1 (stereo unspecified),.,.,16µM,?,.,.
COC(=O)C(CCSC)NC(=O)c1c(C)oc2ncn(CC(C)C)c(=O)c12 (stereo unspecified),/,/,13µM,.,.,.
COc1ccccc1NC(=O)c1cc(S(=O)(=O)N2CCC3(CC2)OCCO3)ccc1F,.,.,.,?,.,.
Cc1ccc(NS(=O)(=O)c2ccc(-n3cccn3)cc2)nc1,.,.,.,.,.,.
CCCCc1ccc(S(=O)(=O)NCCc2ccncc2)cc1,.,.,12µM,23µM,?,.
COc1ccc(Cn2ccc3nc(C)c(C(=O)Nc4cc(C)cc(C)c4)cc3c2=O)cc1,/,/,?,?,.,.
Cc1ccc(CN2CCC(c3nc4ccc(Cl)cc4[nH]3)CC2)cc1,/,.,16.4µM,16.4µM,?,.
COc1nc(NC(=O)c2ccc(F)cc2)nc(OC)c1-c1ccccc1,.,.,.,.,.,.
COc1ccc(Cn2cc(CN3CCOCC3)nn2)cc1,.,/,.,.,.,.
O=C1NC(=O)/C(=C/c2cccc([N+](=O)[O-])c2)N1,.,.,.,.,.,.
Cc1cccc2sc(N(CCCN(C)C)C(=O)c3cc4ccccc4oc3=O)nc12,.,.,?,23µM,.,.
COc1cc2nc3n(c(=O)c2cc1OC)-c1ncccc1C(=O)NC3Cc1ccccc1 (stereo unspecified),.,/,.,.,.,.
Cc1ccc(C)c(NC(=O)Cn2c(SCC(=O)NCc3ccccc3)nc3ccccc32)c1,/,/,.,?,.,.
C/C(=N\OC(=O)c1c(-c2ccccc2Cl)noc1C)c1ccncc1,-145,.,.,.,.,.
CCC(=O)N1CCCc2cc(S(=O)(=O)N3CCN(c4ccccn4)CC3)ccc21,.,.,21µM,?,.,.
COc1ccccc1CN1CCOc2ccc(C(C)(O)COc3ccccc3)cc2C1 (stereo unspecified),/,/,.,.[9.04 µM],/,/
Cc1cc(-c2ccnc(-n3ncc(C(=O)NCC4CCCO4)c3C3CC3)n2)c(C)s1 (stereo unspecified),/,/,?,.[9.04 µM],/,/
CCn1c2c(c(=O)n3ncc(C(=O)N4CCN(c5ccc(C(C)=O)cc5)CC4)c13)CN(Cc1ccc(OC)cc1)CC2,/,/,2.59µM,4.11µM,?,.
S=C(Nc1ccc(Cl)cc1)NC1CC2CCCC(C1)N2C1CCCC1 (stereo unspecified),.,.,?,?,?,.
CCOc1ccc(CCNC(=O)CS(=O)Cc2nc(-c3ccc(C)cc3)oc2C)cc1 (stereo unspecified),?,.,?,?,.,.
CC(C)c1ccc(NC(=O)C(c2ccccc2)N(Cc2ccco2)C(=O)CC2NC(=O)NC2=O)cc1 (stereo unspecified),-56.3,.,.,.,?,.
O=C(c1ccc(F)cc1)N1CCC(C(=O)N(Cc2ccccc2)c2ccccc2)CC1,.,.,18.4µM,23.1µM,.,.
